Source: PubChem BioAssay
A selection: hits, their analogues and other compounds. The true share with any hit is near 12%.
USP8 block – inhibitors of human USP8 deubiquitinase; inhibition, % at 20 µM; purified USP8, Ub-rhodamine cleavage fluorescence, 30 min; 4.2% of 47,000 active; P40818
USP30 block – inhibitors of human USP30 deubiquitinase | Q70CQ3 | purified USP30, Ub-rhodamine cleavage fluorescence | inhibition, % at 25 µM | 5.3% of 47,000 active | AID 1645860
USP7 block – blocks human USP7 ubiquitin-rhodamine cleavage. inhibition, % at 20 µM. purified USP7, Ub-rhodamine cleavage fluorescence. 0.3% of 47,000 active. Q93009
USP17 inh – blocks human USP17 ubiquitin-rhodamine cleavage; A8MUK1; purified USP17, Ub-rhodamine cleavage fluorescence, 3 h; inhibition, % at 50 µM; 6.5% of 47,000 active; AID 1645855
USP10 inh – inhibitors of human USP10 deubiquitinase; Q14694; purified USP10, Ub-rhodamine fluorescence, 60 min; inhibition, % at 20 µM; 1.1% of 47,000 active; AID 1645856
UCHL1 inh – inhibitors of human UCHL1 deubiquitinase. purified UCHL1, Ub-rhodamine cleavage fluorescence. inhibition, % at 20 µM. 0.2% of 47,000 active. AID 1645859
Target sequence (P09936 whole entry, looked up): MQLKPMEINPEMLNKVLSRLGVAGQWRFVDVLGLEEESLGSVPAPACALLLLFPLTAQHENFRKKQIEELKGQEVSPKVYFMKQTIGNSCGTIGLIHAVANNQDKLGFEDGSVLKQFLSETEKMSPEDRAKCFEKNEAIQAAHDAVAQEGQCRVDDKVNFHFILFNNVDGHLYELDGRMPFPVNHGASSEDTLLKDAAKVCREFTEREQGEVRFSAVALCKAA
* marks the source's active call; other numbers are inactive results; i = inactive; · = not tested or not shown. Cut-off read from the data, not from the text of the source: active = inhibition above about 30%; inactive = the rest.

SMILES | USP8 block | USP30 block | USP7 block | USP17 inh | USP10 inh | UCHL1 inh
Cn1ccc2ccn(Cc3nc(Cc4ccc(F)cc4)no3)c(=O)c21 | 7 | -40 | -4 | -3 | 3 | 2
COc1ccc(NC(=O)Cn2cc(S(=O)(=O)Cc3ccccc3)c3ccccc32)c(OC)c1 | 33* | 4 | 11 | 19 | 15 | 1
COc1cccc(Nc2ncnc3oc(C)c(C)c23)c1 | 15 | -2 | -13 | 9 | 1 | 3
O=C(c1ccc(F)cc1)N1CCCC1c1ccnc(Nc2cnccn2)n1 (centres undefined) | 5 | -4 | 1 | 3 | 0 | -1
O=S(=O)(c1ccc(F)cc1)N1CCCC1c1ccnc(Nc2cnccn2)n1 (centres undefined) | 0 | 73* | -2 | 47* | -5 | -1
CCn1c(=O)c(C(=O)Nc2cccc(F)c2)nc2ccccc21 | -119 | 4 | -1 | -18 | 2 | 1
CCc1nc2cc(N3CCCC(C(=O)N4CCC5(CC4)OCCO5)C3)cnc2nc1CC (centres undefined) | -16 | -188 | -19 | -80 | -5 | -29
CC1(C)Cc2c(sc3nc(Cc4ccccc4)nc(SCC(=O)Nc4ccccc4)c23)CO1 | 9 | 56* | 6 | 35* | 7 | 3
O=c1c2[nH]c3ccc(Br)cc3c2ncn1CCCO | 4 | 10 | -2 | 27 | 0 | -58
O=C(c1ccnnc1)N1CCC[C@@]2(C[C@@H](Oc3ccccc3F)CO2)C1 | 1 | -6 | 4 | 0 | 2 | 1
Cc1cc(C(=O)N2CCCCC2)c2c(=O)n(Cc3ccc4nonc4c3)c(=O)n(C)c2n1 | 43* | -20 | -22 | 34* | -4 | -2
Cc1ccc(NC(=O)N2CCN(C3=CC4=NC(C)CN4C=N3)CC2)c(C)c1 (centres undefined) | 3 | 34* | 6 | 17 | 3 | 3
Cc1ccc(S(=O)(=O)N2CCC(C(=O)OCC(=O)Nc3ccc(OC(F)(F)F)cc3)CC2)cc1C | 0 | 43* | 2 | 31* | 3 | 3
COc1ccc2cc3c(nc2c1)OC(=O)N(Cc1ccc(F)cc1)C3 | -37 | 15 | 7 | 20 | 1 | -1
CCOC(=O)c1ccc(N2C(=O)c3n[nH]c(C)c3C2c2ccc(Cl)cc2)cc1 (centres undefined) | 7 | -111 | -2 | 17 | -2 | -3
Cc1ccc(-c2cc(C(=O)N(C)Cc3cnn(C)c3)c3ccccc3n2)cc1C | -9 | -32 | -9 | -22 | -10 | -8
OC1(Cn2ccc3nc(Cl)ccc32)CCN(Cc2ccccc2F)CC1 | 25 | 15 | 0 | 19 | 1 | 4
O=C(Nc1ccc2c(c1)OCO2)c1cc2c(=O)n3ccccc3nc2n1Cc1ccccc1 | 18 | -105 | 0 | -25 | -6 | -2
CC1CCN(C(=O)CCS(=O)(=O)c2ccc3c(c2)NC(=O)CCS3)CC1 | -89 | -32 | -2 | -30 | 0 | -4
CCC(NS(=O)(=O)c1ccc(S(=O)(=O)N2CCOCC2)cc1)C12CC3CC(CC(C3)C1)C2 (centres undefined) | 21 | 33* | 10 | 14 | 7 | 8
COc1ccc(C2/C(=C(\O)c3ccccc3)C(=O)C(=O)N2c2cccc(C(F)(F)F)c2)cc1 (centres undefined) | -87 | 33* | 4 | · | 30* | -5
COc1ccccc1CNC(=O)c1ccc(-c2csc(C)n2)cc1 | -4 | 1 | -2 | -1 | 0 | 2
O=C(COc1cccc(C(=O)NCc2ccccc2)c1)Nc1ccc(Oc2ccccc2)cc1 | 10 | 56* | 10 | 40* | 11 | 1
Cc1ccc(-n2nc(C)c3nc(CCC(=O)Nc4ccc(OC(F)(F)F)cc4)c(=O)n(C)c32)cc1 | 4 | 31* | 7 | 4 | 12 | -2
O=C(COC(=O)c1cnccn1)Nc1cccc(Oc2ccccc2)c1 | -8 | -13 | -16 | -2 | -8 | -3
SMILES | USP8 block | USP30 block | USP7 block | USP17 inh | USP10 inh | UCHL1 inh
CCOc1nccnc1NC1CCN(C(=O)c2ccc(C#N)cc2)CC1 | 11 | 20 | 5 | 13 | -2 | 3
Cc1noc(C)c1CNc1ccc(Cl)cc1 | 39* | 5 | -11 | 7 | 6 | 2
O=C(CSc1nc(-c2ccccc2)c2ccccc2n1)NCc1ccc(C(=O)O)cc1 | 19 | 32* | 6 | 17 | 1 | 1
CCc1cc2c3c([nH]c2cc1S(=O)(=O)NCCN1CCCCCC1)CCCC3=O | -7 | -151 | -16 | -1 | -4 | -7
O=C(NCc1ccco1)[C@H]1CC[C@@H]2[C@@H](CCN2C2CCC2)O1 | -6 | -18 | 1 | -30 | -2 | -2
Cc1c(C(=O)NCc2ccccc2Br)cc(-c2ccccc2)n1C | 27 | 32* | 17 | 20 | 6 | 9
Cc1cccc(-c2nnc(SCC(=O)Nc3ccc4[nH]c(=O)[nH]c4c3)n2C)c1 | -11 | 11 | 1 | 14 | 0 | -1
O=C(Nc1ccc2c(c1)OCO2)c1cncc(NS(=O)(=O)c2ccccc2)c1 | 70* | -136 | -33 | 16 | 0 | 21
Cc1c(Cl)cccc1NC(=O)C1CCCN(c2nnc(-n3cccc3)s2)C1 (centres undefined) | 60* | -45 | 6 | 30 | 13 | 2
CCCNC(=O)c1ccc(Nc2cc(CCC)nc3nc(-c4cccnc4)nn23)cc1 | 13 | 11 | 5 | 27 | -8 | 3
Cc1ccc2c(c1)C(=O)c1c(O)cccc1C2=O | -17 | 11 | -1 | 1 | -3 | -4
CC(O)C1CCc2c3ccc(O)c4c3c(n21)C1=C(C4=O)[C@@H](C)O[C@H](CC(=O)O)C1 (some centres undefined) | -326 | i | -133 | -177 | -11 | -154
NC(=O)c1nc(Cn2c(C(F)(F)F)nc3ccccc32)no1 | -20 | 1 | 0 | 0 | 4 | -1
Cc1ccc2c(Nc3ccccc3)c(-c3nc(C)no3)cnc2n1 | -3 | -27 | -12 | -14 | -2 | -8
COc1cc(Cl)c(C)cc1NC(=O)CCc1c(C)nn(-c2cc(N(C)C)ncn2)c1C | -7 | 20 | -1 | 13 | -3 | 3
CSCC[C@@H](NC(=O)C1CCC(CNC(=O)Cn2c(=O)[nH]c3ccccc3c2=O)CC1)C(=O)O (some centres undefined) | -109 | 10 | 4 | -5 | 2 | 3
Cc1ccc2nc(NC(=O)c3ccccc3Cl)[nH]c(=O)c2c1 | -1 | -13 | 3 | 46* | 6 | 1
Cc1ccc(C(=O)Nc2ncc3c(Cl)cccc3n2)cc1 | 16 | 33* | 6 | 31* | 5 | 4
O=C(CNC(=O)c1ccc2nc(-n3cccc3)sc2c1)NCc1ccccc1Cl | 46* | -336 | 9 | -133 | -6 | 0
Cc1ccccc1OCCCn1c(CN(C)C(=O)c2ccco2)nc2ccccc21 | -4 | -6 | -15 | 30* | -1 | 3
Cc1nn(-c2nc3ccccc3[nH]2)c2c1C(c1ccsc1)CC(=O)N2 (centres undefined) | 11 | 14 | 2 | 45* | 6 | 0
